# USP8 block: human USP8 deubiquitinase inhibition; inhibition, % at 20 µM; purified USP8, Ub-rhodamine cleavage fluorescence, 30 min; P40818; hit rate 4.2% among 47,000; AID 1645853
# USP17 inh: inhibitors of human USP17 deubiquitinase; purified USP17, Ub-rhodamine cleavage fluorescence, 3 h; inhibition, % at 50 µM; hit rate 6.5% among 47,000
# USP28 inh: inhibitors of human USP28 deubiquitinase; Q96RU2; purified USP28, Ub-rhodamine cleavage fluorescence, 30 min; inhibition, % at 25 µM; hit rate 3% among 47,000; AID 1645857
# USP30 block: blocks human USP30 ubiquitin-rhodamine cleavage; Q70CQ3; purified USP30, Ub-rhodamine cleavage fluorescence; inhibition, % at 25 µM; hit rate 5.3% among 47,000; AID 1645860
# USP10 inh: blocks human USP10 ubiquitin-rhodamine cleavage | purified USP10, Ub-rhodamine fluorescence, 60 min | inhibition, % at 20 µM | hit rate 1.1% among 47,000
# Numbers without * were called inactive; . = no result given. The list is not random: actives were taken first. Their share in the collection is about 14%. No stated cut-off is given here; in the data, active means inhibition above about 30%; inactive means the rest.
SMILES,USP8 block,USP17 inh,USP28 inh,USP30 block,USP10 inh
O=C(c1noc2ccc(S(=O)(=O)NCc3ccccc3)cc12)N1CCOCC1,-17.0,-18.5,-7.5,-1.6,-1.3
Cc1cc(O)cc(Oc2cc(C)cc(O)c2)c1,-65.0,4.0,18.7,30.3*,-8.7
COc1ccc(NC(=O)CSc2nc(N)c3c4c(sc3n2)COC(C)(C)C4)cc1,-3.4,50.2*,-4.6,-7.4,2.4
Cc1ccc2c(c1C)NC(=O)[C@]21N2CCC[C@H]2[C@@H](C(=O)c2cc3ccccc3o2)[C@]12C(=O)Nc1ccccc12,21.2,43.8*,-11.0,-17.7,-6.7
CCN(CCCNC(=O)CCc1nnc2n(Cc3ccccc3)c(=O)c3ccccc3n12)c1cccc(C)c1,9.6,.,16.6,41.9*,5.5
CCOC(=O)N1CCN(S(=O)(=O)c2ccc(C(=O)Nc3ccc(Br)cc3)cc2)CC1,4.5,87.8*,7.7,27.8,10.6
O=C(C1CCCC1)N1CCC(c2nc3c(nnn3Cc3c(Cl)cccc3Cl)c(=O)[nH]2)CC1,3.8,12.0,27.2,43.5*,16.5
Cc1cccc(NC(=O)c2ccc(N3CCCC3)nn2)n1,-6.1,-3.5,11.0,5.4,-2.4
O=C(CC(=O)c1c(F)cccc1F)c1ccccc1O,26.1,25.6,26.3,30.1*,2.9
Fc1cc(F)cc(-c2noc3ncnc(NCCN4CCCCC4)c23)c1,13.4,.,6.0,11.2,1.4
Cc1nc(-c2ccc(C(=O)Nc3cccc(F)c3)cc2)cs1,25.7,11.5,13.9,-20.1,1.0
O=C(Nc1cccc(C(=O)NC2CC2)c1)c1ccc2c(c1)CC(c1ccccc1)OC2=O (configuration not stated),-94.7,-12.0,8.1,-0.1,9.8
O=C(CN(c1ccccc1)S(=O)(=O)c1ccccc1)Oc1cc(Cl)ccc1Cl,30.2*,20.7,6.2,34.2*,5.1
COc1cc2cc(CN(Cc3cccnc3)C(=O)Nc3ccc(Cl)cc3)c(=O)[nH]c2cc1OC,2.1,11.5,-13.2,39.6*,-2.6
O=C(NC1CCCCC1)C(c1ccc(F)cc1)N(C(=O)C1COc2ccccc2O1)c1ccc2c(c1)OCO2 (configuration not stated),41.4*,-8.5,-0.1,-31.4,14.0
CCOC(=O)c1c[nH]c2ccc3nc(C)sc3c2c1=O,16.0,-14.2,-9.7,-19.1,-0.6
COC(=O)c1cc2c(ccn2C)n1CC(=O)N1CCN(Cc2ccccc2)CC1,32.2*,-44.2,-68.7,-265.4,-4.8
COc1ccc(Nc2nc(C(=O)N3CCN(c4ccccn4)CC3)cc3occc23)cc1,25.7,25.1,6.7,-53.4,5.8
COc1cc(NC(=O)CCCC2=NS(=O)(=O)c3ccccc3N2)cc(OC)c1,0.6,8.8,14.2,13.4,1.3
Cc1cc2nccc(C3CCN(C(=O)COc4cccnc4)CC3)n2n1,49.4*,8.4,-26.8,-269.9,-11.7
CC(C(=O)NCc1ccccc1)(C(F)(F)F)C(F)(F)F,0.8,8.8,-0.2,10.9,1.9
Cn1cnc(S(=O)(=O)Nc2ccc3c(c2)OCO3)c1,0.3,20.0,1.0,3.7,2.0
Cc1ccc(CNC(=O)c2cc(-c3ccccc3)nn2-c2ccccc2)cc1,19.3,22.2,17.2,34.1*,9.2
Cc1ccc(OCC(=O)Nc2onc3c2CCCC3)cc1C,5.4,6.4,30.2*,20.8,6.1
N#Cc1cccc(NC(=O)c2cc([N+](=O)[O-])ccc2N2CCCCC2)c1,-1.0,24.2,-14.3,-14.1,9.1
SMILES,USP8 block,USP17 inh,USP28 inh,USP30 block,USP10 inh
Cc1cc(C)c(NC(=O)CSC2=C(C#N)C(c3ccc(C)o3)C3=C(CCCC3=O)N2)c(C)c1 (configuration not stated),-25.9,19.2,31.4*,35.4*,19.0
Cn1nc(-c2ccccc2)cc1C(=O)NC1CNC(=O)C1 (configuration not stated),-12.9,-12.5,-8.9,-0.3,0.8
Cc1noc(-c2cc(=O)n(CC(=O)Nc3cc(F)cc(F)c3)c3ccccc23)n1,-7.0,-13.4,-15.7,-0.5,0.0
CSc1nc(SCC(N)=O)c2c3c(sc2n1)COC(C)(C)C3,1.6,61.1*,28.9,44.4*,8.4
Cc1noc(-c2cc(=O)n(CC(=O)Nc3ccccc3)c3ccccc23)n1,-0.5,41.8*,.,.,8.9
CC1OC2CC(=O)OC2C2=C1C(=O)c1c(O)cccc1C2=O (configuration not stated),0.7,93.8*,56.4*,-2.9,-6.8
COc1cccc(NC(=O)Nc2ccc(CCc3nc4ccccc4[nH]3)cc2)c1,-10.8,41.9*,66.2*,8.3,13.1
Cc1cccc(S(=O)(=O)N2CCC(c3nc(C(=O)N(C)C)c(C)o3)CC2)c1,17.6,13.5,14.0,29.0,0.3
Cc1cccc(NC(=O)Nc2ccccc2OCc2cc(=O)n3cccc(C)c3n2)c1,36.2*,9.2,24.0,29.3,26.1
O[C@H]1[C@H](O)[C@H](Oc2cccc(F)c2)CC[C@H]1NCc1cccnc1,-4.0,-2.4,-3.3,17.1,0.4
CCN1CCn2c(-c3cnn(C)c3)cnc2C12CCN(C(=O)c1cccc(OC)c1)CC2,-117.8,-24.0,-0.6,0.0,-2.2
O=C1N(Cc2ccccn2)C(=O)C2(Cc3ccccc3)CCN(Cc3ccccn3)CCN12 (configuration not stated),9.8,5.4,1.7,9.3,-1.2
Nc1c(-c2nc(-c3ccc4c(c3)OCO4)cs2)nnn1-c1ccccc1,33.6*,64.9*,7.3,15.3,-1.1
CC(=O)c1cccc(S(=O)(=O)Nc2ccc(S(=O)(=O)Nc3nc(C)cc(C)n3)cc2)c1,-0.2,-13.3,0.0,-56.6,4.5
O=C(Nc1ccc(-c2cn3ccsc3n2)cc1)c1ccc(Cl)c([N+](=O)[O-])c1,97.4*,12.2,32.2*,82.3*,67.0*
O=C(c1cccc(=O)[nH]1)N1CCC[C@@]2(C[C@@H](Oc3ccccc3)CO2)C1,-13.3,-17.1,-4.1,-2.7,-0.1
Cc1cc(Cl)ccc1Nc1nc(N2CCN(CCO)CC2)nc2nccnc12,-19.7,-16.8,-0.4,-15.0,-7.5
Oc1cc(O)cc(/C=C/c2ccc(O)c(O)c2)c1,1.5,40.1*,48.7*,30.8*,-3.8
OC1(Cn2ccc3ccncc32)CCN(Cc2ccc(F)c(F)c2)CC1,-2.0,-19.3,0.9,1.0,-0.8
O=C(COc1ccc(Cl)cc1)Nc1ccc(-c2cn3cccnc3n2)cc1,53.0*,35.5*,16.6,-148.6,-5.8
CC(=O)c1sc(NC(=O)c2cccc(S(=O)(=O)Nc3ccccc3F)c2)nc1-c1ccccc1,17.4,31.7*,10.2,26.9,26.7
CCOc1ccccc1NC(=O)Cn1c(=O)n(CCCC(=O)N2CCc3ccccc3C2)c(=O)c2ccccc21,7.1,14.8,24.2,44.8*,19.4
COc1ccc2sc(NC(=O)NC(=O)c3c(Cl)cccc3Cl)nc2c1,-11.3,8.4,-4.3,3.0,10.9
COc1ccc(-c2nccn3cc(C(=O)NCc4nc5ccccc5n4C)nc23)cc1,35.7*,-8.3,-41.5,-253.9,-9.2
COc1ccc(CC(=O)N2CC(=O)Nc3ccc(Br)cc3C2c2ccccc2)cc1 (configuration not stated),18.9,20.1,23.4,38.0*,7.7
Cc1cccc(-n2nnc(C(=O)Nc3ccc(F)cc3)c2C)c1,18.0,18.9,18.6,31.5*,3.7
O=C(COc1cccc(F)c1)NC(Cc1ccccc1)c1nc2ccccc2[nH]1 (configuration not stated),73.0*,45.6*,-1.7,10.8,-2.6

# Source: PubChem BioAssay (Buhrlage Lab, Dana-Farber Cancer Institute and Novartis Institutes for BioMedical Research (Cambridge, Mass))
